Test results reported in PubChem BioAssay (NCI).
This is part of a sample that, as a whole, favours compounds with a hit. Of some 83,000 tested, about 20% had one in any assay.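 Results are percent growth after 48 hours of single-concentration exposure. 100 means growth as in untreated cells, lower positive values show inhibition; negative values down to -100 show cell death.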 Activity calls are given as the source filed them. How the source made its calls: active means growth percent below 10; inactive means the rest.

Tests used:
Assay in all cases: NCI-60 one-dose screen, 48 h (100 = growth as untreated, 0 = no growth, -100 = all killed)
Conditions in all cases: 10 µM
NCI-H23 lung = test system: NCI-H23 lung
NCI-H226 lung = test system: NCI-H226 lung
HOP-62 NSCLC = test system: HOP-62 NSCLC
NCI-H460 lung = test system: NCI-H460 lung
HOP-92 NSCLC = test system: HOP-92 NSCLC
NCI-H522 lung = test system: NCI-H522 lung
A549/ATCC NSCLC = test system: A549/ATCC NSCLC
786-0 renal = test system: 786-0 renal
COLO 205 colon = test system: COLO 205 colon

Measured: growth

O=C(Nc1ccc2c(O)cc(S(=O)(=O)O)cc2c1)c1ccc([N+](=O)[O-])cc1
inactive: NCI-H23 lung 100% | NCI-H226 lung 96.2% | HOP-62 NSCLC 83.3% | NCI-H460 lung 107% | HOP-92 NSCLC 89.8% | NCI-H522 lung 84.7% | A549/ATCC NSCLC 79.3% | 786-0 renal 98.6% | COLO 205 colon 91.8%

CCOS(=O)(=O)c1c(C(C)C)cc(C(C)C)cc1C(C)C
inactive: NCI-H23 lung 98.4% | NCI-H226 lung 99.5% | HOP-62 NSCLC 98.9% | NCI-H460 lung 103% | HOP-92 NSCLC 99.1% | NCI-H522 lung 100% | A549/ATCC NSCLC 102% | 786-0 renal 105% | COLO 205 colon 104%

CCOC(=O)c1cc(C(=O)c2ccc(OC)c(OC)c2)n2c1ccc1ccc3cccnc3c12
inactive: NCI-H23 lung 39.2% | NCI-H226 lung 64.4% | HOP-62 NSCLC 29.8% | NCI-H460 lung 11% | HOP-92 NSCLC 18.9% | A549/ATCC NSCLC 36.8% | 786-0 renal 33.3%
active: NCI-H522 lung 0.908% | COLO 205 colon -2.29%

COc1cc2cc(Oc3ccc(NC(=O)Nc4ccc(C(F)(F)F)cc4)cc3)c(C)nc2cc1OC
inactive: NCI-H23 lung 79.3% | NCI-H226 lung 20.9% | HOP-62 NSCLC 18.8% | NCI-H460 lung 42.8% | HOP-92 NSCLC 56.3% | NCI-H522 lung 63.2% | A549/ATCC NSCLC 32.4% | 786-0 renal 74.9% | COLO 205 colon 40.4%

COc1ccc(-c2cc(-c3ccccc3)nc(SCCCC(=O)NO)n2)cc1
active: NCI-H23 lung -33.3% | NCI-H226 lung -8.31% | HOP-62 NSCLC -20% | NCI-H460 lung -10.3% | HOP-92 NSCLC -13.4% | NCI-H522 lung -7.67% | A549/ATCC NSCLC -2.46% | 786-0 renal -13.5% | COLO 205 colon -22.6%

CCN(CC)CCOc1cccc2c1C(=O)c1ccccc1C2=O
inactive: NCI-H23 lung 88.2% | NCI-H226 lung 93.8% | HOP-62 NSCLC 82.5% | NCI-H460 lung 101% | HOP-92 NSCLC 71.2% | NCI-H522 lung 84.3% | A549/ATCC NSCLC 90.6% | 786-0 renal 93.1% | COLO 205 colon 68.6%

O=C(O)COc1c(Cl)cc([N+](=O)[O-])cc1Cl
inactive: NCI-H23 lung 99% | NCI-H226 lung 96.4% | HOP-62 NSCLC 88.8% | NCI-H460 lung 109% | HOP-92 NSCLC 78.5% | NCI-H522 lung 76.8% | A549/ATCC NSCLC 81.7% | 786-0 renal 88.6% | COLO 205 colon 102%

O=C(O)c1cn(C2CC2)c2cc(N3CCN(C(=O)c4cc(-c5ccc(Cl)cc5)nc5ccccc45)CC3)c(F)cc2c1=O
inactive: NCI-H23 lung 82.2% | NCI-H226 lung 92.3% | HOP-62 NSCLC 82.1% | NCI-H460 lung 96.1% | HOP-92 NSCLC 90.1% | NCI-H522 lung 86.4% | A549/ATCC NSCLC 94.4% | 786-0 renal 88.3% | COLO 205 colon 110%

NS(=O)(=O)Oc1ccc2c(ccn2C(=O)C23CC4CC(CC(C4)C2)C3)c1
inactive: NCI-H23 lung 97% | NCI-H226 lung 93.4% | HOP-62 NSCLC 111% | NCI-H460 lung 104% | HOP-92 NSCLC 122% | NCI-H522 lung 94.9% | A549/ATCC NSCLC 101% | 786-0 renal 110% | COLO 205 colon 114%

COc1cc(/C=C2\CCCC3=C2N=C2SC(C)=CN2C3c2cc(OC)c(OC)c(OC)c2)cc(OC)c1OC (configuration not stated)
inactive: HOP-92 NSCLC 55.4%
active: NCI-H23 lung -30.4% | NCI-H226 lung -56.7% | HOP-62 NSCLC -19.6% | NCI-H460 lung 1.37% | NCI-H522 lung -21.8% | A549/ATCC NSCLC -23.4% | 786-0 renal -18.1% | COLO 205 colon -71%

Cc1ccc(C(=O)/C=C/c2ccccc2)s1
inactive: NCI-H23 lung 109% | NCI-H226 lung 93.8% | HOP-62 NSCLC 120% | NCI-H460 lung 108% | HOP-92 NSCLC 144% | NCI-H522 lung 93.5% | A549/ATCC NSCLC 101% | 786-0 renal 86.7% | COLO 205 colon 134%

CC(C)(C)OC(=O)N1CCc2c(sc3ncnc(N/N=C/c4cccc5ccccc45)c23)C1
active: NCI-H460 lung 4.98%
inactive: NCI-H23 lung 12.9% | NCI-H226 lung 31% | HOP-62 NSCLC 27.8% | HOP-92 NSCLC 25.6% | NCI-H522 lung 16% | A549/ATCC NSCLC 23.8% | 786-0 renal 16.9% | COLO 205 colon 13.8%

CC[C@@H]1NC(=O)[C@H]([C@H](O)[C@H](C)C/C=C/c2ccc(CN3C(=O)CCCC3=O)cc2)N(C)C(=O)[C@H](C(C)C)N(C)C(=O)[C@H](CC(C)C)N(C)C(=O)[C@H](CC(C)C)N(C)C(=O)[C@@H](C)NC(=O)[C@H](C)NC(=O)[C@H](CC(C)C)N(C)C(=O)[C@H](C(C)C)NC(=O)[C@H](CC(C)C)N(C)C(=O)CN(C)C1=O
inactive: NCI-H23 lung 68.8% | HOP-62 NSCLC 62.1% | NCI-H460 lung 71.2% | HOP-92 NSCLC 53.3% | NCI-H522 lung 23.5% | A549/ATCC NSCLC 47.1% | 786-0 renal 67.1% | COLO 205 colon 53.9%
active: NCI-H226 lung -22.8%
